Hits are enriched below; roughly 18% of the tested compounds scored in any of these assays.
Gal4-VP16 FLuc: Gal4-VP16 reporter inhibition counter-screen; 310,000 compounds, 3.5% hits; Drosophila S2 Gal4-VP16 UAS-luciferase, luminescence, 20 h; Potency, µM (top dose mostly 53.6 µM), inactives show at the highest dose activity, negative = inhibition, hits mostly inhibitors; AID 2546;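 further: Gal4-VP16 expression switched on by copper sulfate through the metallothionein promoter; potency means the concentration at half of the fitted maximal effect; nearly all actives have a fitted effect of over 50% in size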
DT40 TDP1 CPT: DT40-hTDP1 cell growth loss with CPT; chicken DT40 Tdp1-/-;hTDP1 cells + 20 nM CPT, ATP luminescence, 48 h; AID 686979; 420,000 compounds, 12% hits; Potency, µM (highest dose often 46.2 µM), without a hit: at the top dose activity change, negative = growth inhibition, most hits filed as inhibitors; further: potency means the concentration at half of the fitted maximal effect; nearly all actives have a fitted effect of over 55% in size
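Chicken DT40 Tdp1-/- cells complemented with human TDP1, 400 cells/well, exposed to compounds plus 20 nM camptothecin for at least 48 h at 37 C; viability read as ATP content by CellTiter-Glo luminescence.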
IL-1B inflam inh: inflammasome signaling inhibition, IL-1 beta readout. THP-1 LPS/ATP IL-1B secretion, AlphaLISA, 16 h; stronger effect = lower value. activity change, % at 57.5 µM. 360,000 compounds, 4.7% hits. AID 743279; in the data active means activity change below about -50%; inconclusive means mostly about -30% to -49%
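THP-1 cells pretreated 1 hr with compounds (up to 57.5 uM final), then stimulated with LPS (250 ng/mL final) plus ATP (1.25 mM final); secreted IL-1B measured by AlphaLISA after 16 hr, decreased signal indicating inhibition.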
RORg inh: inhibitors of mouse ROR gamma transcriptional activity. P51450. Drosophila S2 Gal4-RORgamma UAS-luciferase reporter, 20 h. Potency, µM (top dose mostly 53.6 µM), for inactives: top-dose activity change, negative = inhibition, most hits filed as inhibitors. 310,000 compounds, 5.4% hits. AID 2551; further: potency means the concentration at half of the fitted maximal effect; nearly all actives have a fitted effect of over 60% in size
Target sequence (P51450 whole entry, looked up, the tested form may be a part): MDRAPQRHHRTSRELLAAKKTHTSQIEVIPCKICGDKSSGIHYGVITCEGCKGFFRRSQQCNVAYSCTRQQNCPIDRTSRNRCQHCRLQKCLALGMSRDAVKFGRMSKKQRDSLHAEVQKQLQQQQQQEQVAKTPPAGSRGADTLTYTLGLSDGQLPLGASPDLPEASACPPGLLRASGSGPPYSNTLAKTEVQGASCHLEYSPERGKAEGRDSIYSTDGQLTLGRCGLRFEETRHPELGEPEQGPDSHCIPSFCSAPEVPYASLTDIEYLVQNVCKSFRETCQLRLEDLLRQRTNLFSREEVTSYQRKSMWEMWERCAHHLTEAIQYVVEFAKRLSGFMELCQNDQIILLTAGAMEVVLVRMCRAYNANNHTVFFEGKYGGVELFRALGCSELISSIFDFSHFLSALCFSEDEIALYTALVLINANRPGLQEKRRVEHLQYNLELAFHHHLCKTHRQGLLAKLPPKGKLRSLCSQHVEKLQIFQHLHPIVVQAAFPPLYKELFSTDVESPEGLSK
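In this cell-based reporter format, copper sulfate (700 uM final) drives Gal4–ROR gamma fusion expression from a metallothionein promoter in Drosophila Schneider cells; compounds preincubated 1 hr, reporter read after 20 hr at ambient temperature.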
DT40 TDP1 no CPT: qHTS for Inhibitors of human tyrosyl-DNA phosphodiesterase 1 (TDP1): qHTS in cells in absence of CPT; DT40 Tdp1-/- hTDP1 cells, no CPT, ATP luminescence, 48 h; Potency, µM (highest dose often 46.2 µM), without a hit: at the top dose activity change, negative = growth inhibition, most hits filed as inhibitors; 420,000 compounds, 15% hits; AID 686978, 2013; further: potency means the concentration at half of the fitted maximal effect; nearly all actives have a fitted effect of over 55% in size
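Growth of hTDP1-complemented DT40 Tdp1-knockout cells is measured by ATP luminescence after at least 48 hr compound exposure at 37 °C, with DMSO substituting for the 20 nM CPT used in the parallel screen.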
LDHA block: inhibitors of human lactate dehydrogenase A; P00338; purified LDHA, NADH/diaphorase-resazurin fluorescence; stronger effect = lower value; activity change, % (values are at about 110 or 230 µM); 480,000 compounds, 0.15% hits; in the data active means activity change below about -30%; inconclusive means mostly about -25% to -30%;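 further: plate controls were DMSO wells for no effect and wells without enzyme for full effect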
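Resorufin fluorescence (ex540/em590), read at 0 and 20 min after diaphorase/resazurin addition, reports the NADH left after a 5 min room-temperature reaction of 2 nM human LDH5 with 0.06 mM NADH and 0.2 mM pyruvate.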
Active calls of the source: *; i = inactive; ? = inconclusive; . = not tested or not shown; [ ] = dose if it differs, or a comment. Unless noted, the call rests on the fitted dose curve; in most records, active means well fitted curve in the direction sought with a large enough effect; inconclusive means small, poorly fitted or top-dose-only effect, or another doubt; inactive means no such curve, though single readings can be large; an effect the other way counts as inactive or inconclusive. Unless noted, on the % scale 0 is the no-effect control and ±100 the full control effect.

SMILES	Gal4-VP16 FLuc	DT40 TDP1 CPT	IL-1B inflam inh	RORg inh	DT40 TDP1 no CPT	LDHA block
O=C(CCC(=O)c1ccc2c(c1)CCC2)NC1CCCc2ccccc21 (stereo unspecified)	.	.	.	.	.	5.4
COc1ccc2cnn(CC(=O)Nc3cccc(F)c3)c(=O)c2c1OC	.	.	.	.	.	2.2
O=C(CN(Cc1ccccc1Cl)C(=O)CCC(=O)Nc1nccs1)NCC1CCCO1 (stereo unspecified)	-0.3%	-3.6%	15.6	13.9%	-14.8%	-5.1
CCOC(=O)N1CCC(NC(=O)c2cc(S(=O)(=O)NCCc3ccccc3)ccc2F)CC1	-1.3%	?	-11.4	?	?	-4.5
Cc1nnsc1S(=O)c1ccc(F)cc1 (stereo unspecified)	3.7%	-8.5%	-50.3*	-0.1%	14.6%	-4.9
N#Cc1cccc(CNCc2cc(Br)cs2)c1	.	.	.	.	.	13.1
CCc1nc2ccccc2c(C(=O)OCC(=O)C(C)(C)C)c1C	-5.1%	?	15.2	0.1%	18.4µM*	-0.7
O=C(N/N=C/c1cccc([N+](=O)[O-])c1)c1ccc(COc2ccccc2-c2ccccc2)cc1	-2.7%	20.6µM*	i	0.2%	23.1µM*	-2.0
CCc1c(C(=O)Nc2ccncc2)csc1C	.	?	13.1	-0.6%[0.365 µM]	20.6µM*	0.5
CCOc1cc(CNc2ccc(N3CCCCC3)cc2)cc(Br)c1OCC(=O)NC(C)(C)C	-27.5%	?	-86.1*	-32.8%	16.4µM*	14.3
CC(NCC(=O)NC1(C#N)CCCCCC1)c1ccc(Cl)cc1Cl (stereo unspecified)	.	.	.	.	.	-0.5
Nc1nccnc1C(=O)NCC#Cc1cccc(C(F)(F)F)c1	.	.	.	.	.	2.1
CCN(CC)CCCN(C(=O)c1ccc(F)cc1)c1nc(-c2ccc(OC)cc2)cs1	-3.4%	13µM*	-93.4*	-21.0%	10.3µM*	-0.5
N#C/C=C(/N)N1CCN(c2ccc(Cl)c(Cl)c2)CC1	9.1%	?	?	?	16.4µM*	-7.3
CCN1CCN(c2ncnc3c2cnn3-c2ccc(C)cc2C)CC1	2.7%	?	?	7.8%	?	-11.3
CC(C)CNC(=O)CSc1nc(-c2cccs2)cc(C(F)(F)F)n1	-9.3%	?	-1.3	-49.8%	?	-3.6
FC(F)(F)c1cc(-c2cccs2)nc(S)n1	.	.	.	.	.	-0.9
COC(=O)c1ccc(CCNC(=O)C(C)C)cc1	.	.	.	.	.	-2.2
N#Cc1ccc(CN2CCN(C(=O)c3cc(C4CC4)nn3-c3ccccc3)CC2)cc1	.	23.1µM*	-3.4	.	20.6µM*	0.6
Cc1ccc(CNC(=O)c2ccc(Cn3c(SCc4ccccc4F)nc4cccnc43)cc2)cc1	.	?	.	.	?	1.9
CCOP(=O)(OCC)c1nc(-c2ccccc2)oc1N1CCCCC1	-2.2%	20.6µM*	-1.8	-0.4%	16.4µM*	0.6
CC12CCC(C(=O)N/N=C/c3ccc(O)cc3O)(OC1=O)C2(C)C (stereo unspecified)	-5.2%	10.3µM*	161.2	?	10.3µM*	9.0
O=C(Nc1nc2ccccc2s1)c1cc(-c2ccccc2)nn1-c1ccccc1	?	?	-13.7	10µM*	10.3µM*	-8.1
Cc1cc(C)c(C(=O)COC(=O)c2ccc(N3CCCC3=O)cc2)c(C)c1	.	.	.	.	.	-11.3
CCc1c(C(=O)Nc2ccccc2C(N)=O)csc1C	-14.7%	-19.7%	3.5	-11.2%	-10.8%	2.4
SMILES	Gal4-VP16 FLuc	DT40 TDP1 CPT	IL-1B inflam inh	RORg inh	DT40 TDP1 no CPT	LDHA block
O=C(CSc1c2c(nc3cc(Cl)ccc13)CCCC2)NCCCN1CCOCC1	5.6%	?	-100.9*	-11.3%	?	-1.1
COc1ccc2nc(NC(C)=O)sc2c1	-0.8%	?	-12.3	1.7%	?	-2.9
O=C(CC(Sc1ccccc1)c1cccs1)c1ccco1 (stereo unspecified)	0.8%	18.4µM*	-69.8*	?	25.9µM*	-1.6
CC(=O)Nc1ccc(S(=O)(=O)Nc2nc3c(s2)CCCC3)cc1	-8.3%	-18.1%	63.4	?	-22.5%	-2.7
O=C(c1ccc2c(=O)n(-c3ccccc3)c(=S)[nH]c2c1)N1CCN(c2ccccc2)CC1	.	14.6µM*	23.7	.	11.6µM*	-0.2
CC(NC(=S)NC1CCCCC1)c1ccccc1 (stereo unspecified)	?	?	25.8	-17.9%[1.91 µM]	?	0.1
Cc1ccc(NC(=O)CC2S/C(=N/N=C/c3ccco3)NC2=O)cc1Cl (stereo unspecified)	1.5%[10 µM]	11.4%	20.6	?	13.8%	-7.9
CCOc1ccccc1NC(=O)NNS(=O)(=O)c1cc(OC)ccc1OC	-1.2%	-8.8%	1.7	9.1%	-21.0%	-7.4
COc1ccc(/C=N/Nc2nc(C)nc(N)n2)cc1	5.9%	-0.1%	-14.7	-7.0%	-14.1%	-5.8
CC(C)C[C@H]1CN=C(Nc2ccccc2)N1CCCC1CCCCC1	-5.4%	?	-63.1*	18.3%	18.4µM*	-18.5
O=C(/C=C/NNC(=O)c1ccccc1)c1ccc([N+](=O)[O-])cc1	-6.2%	6.51µM*	129.0	0.1%	9.2µM*	-1.9
COCC(C)Nc1ncnc2c1cnn2-c1ccc(Cl)cc1 (stereo unspecified)	-20.2%	?	-56.8*	-12.6%	?	-3.0
O=C(N/N=C/c1ccccc1O)c1cc[n+]([O-])cc1	-10.6%	14.6µM*	42.3	?	29.1µM*	8.0
COc1ccc(N(CC(=O)Nc2cc(Cl)ccc2C)S(=O)(=O)c2c(C)noc2C)cc1	5.1%	2.91µM*	32.2	1.4%	3.66µM*	-3.1
Cc1ccc(C)c(Cn2nnc3c(=O)[nH]c(C(=O)NCc4ccco4)nc32)c1	1.3%	?	32.3	7.4%[10 µM]	-26.4%	-0.6
O=C(NCCC1CCCCN1S(=O)(=O)c1ccccc1)C(=O)Nc1ccccc1 (stereo unspecified)	.	?	-15.7	.	?	-7.2
COc1cccc(NC(=O)N(Cc2ccco2)C(C)c2cccs2)c1 (stereo unspecified)	1.8%	-17.3%	-8.5	18.3%	-27.8%	-8.0
COc1cc(C(=O)NCCNc2nc3c(C)c(C)ccc3cc2C#N)cc(OC)c1OC	14.1%	-1.8%	-24.0	12.1%[1.91 µM]	-15.1%	1.6
COc1ccc(C(CNC(=O)c2ccccc2C)N2CCCC2)cc1 (stereo unspecified)	-0.8%	-19.6%	-2.7	21.7%	-2.4%	0.5
Nc1ccc(N2CCCCC2)c(S(=O)(=O)Nc2ccccc2Cl)c1	-7.1%	-3.2%	0.3	-37.6%	-22.2%	8.9
CCNC(=S)Nc1ccc(N2CCCCC2)cc1	-68.1%	-27.5%	6.6	12.6µM*	?	1.7
COc1cc(NS(=O)(=O)c2cc(C(=O)N3CCCCCC3)cs2)cc(OC)c1	.	.	.	.	.	-10.4
COc1ccc(N2CCN(C(=O)NC34CC5CC(CC(C5)C3)C4)CC2)cc1	-4.4%	?	38.6	18.0%	23.1µM*	1.4
CCC(C)(C)n1nnnc1C(c1ccc2ncccc2c1)N1CCN(Cc2ccc3c(c2)OCO3)CC1 (stereo unspecified)	0.9%	-1.5%	-0.5	-3.8%[10 µM]	-4.2%	-3.7

Screening data as filed in PubChem BioAssay.
